Laboratory results reported in the supplement of paper PMC6089552.
Among all 3,200 compounds or so, about 300 (9.4%) showed activity. This excerpt belongs to a sample that is enriched for actives.

System: A673/TR/shEF
Assay: cell viability (LOESS-normalised, relative to median of negative controls) (log2 ratio); higher = more viable cells (less compound effect), active = hit call of the paper (over 3 MAD below the median)
Details: treatment time: 72 h
Outline: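 Viability of A673/TR/shEF Ewing sarcoma cells was determined by CellTiter-Glo luminescence. The cells, at 1,500 per well in 384-well plates, were grown with or without doxycycline from 24 h before compound addition to switch on EWS-FLI1 shRNA knockdown, then exposed for three days to library compounds at two or more concentrations or to DMSO controls. Signals were LOESS-corrected plate by plate, normalised to the negative-control median and log2-transformed.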

[1] = 0.25 µM, library screen: screen1, EWS-FLI1 expression: high (no doxycycline)
[2] = 0.25 µM, library screen: screen1, EWS-FLI1 expression: low (doxycycline-induced shRNA knockdown)
[3] = 2.5 µM, library screen: screen1, EWS-FLI1 expression: high (no doxycycline)
[4] = 2.5 µM, library screen: screen1, EWS-FLI1 expression: low (doxycycline-induced shRNA knockdown)
[5] = 0.25 µM, library screen: screen2, EWS-FLI1 expression: high (no doxycycline)
[6] = 0.25 µM, library screen: screen2, EWS-FLI1 expression: low (doxycycline-induced shRNA knockdown)
[7] = 2.5 µM, library screen: screen2, EWS-FLI1 expression: high (no doxycycline)
[8] = 2.5 µM, library screen: screen2, EWS-FLI1 expression: low (doxycycline-induced shRNA knockdown)
[9] = 0.103 µM, library screen: screen3, EWS-FLI1 expression: high (no doxycycline)
[10] = 0.103 µM, library screen: screen3, EWS-FLI1 expression: low (doxycycline-induced shRNA knockdown)
[11] = 0.308 µM, library screen: screen3, EWS-FLI1 expression: high (no doxycycline)
[12] = 0.308 µM, library screen: screen3, EWS-FLI1 expression: low (doxycycline-induced shRNA knockdown)
[13] = 0.926 µM, library screen: screen3, EWS-FLI1 expression: high (no doxycycline)
[14] = 0.926 µM, library screen: screen3, EWS-FLI1 expression: low (doxycycline-induced shRNA knockdown)
[15] = 2.8 µM, library screen: screen3, EWS-FLI1 expression: high (no doxycycline)
[16] = 2.8 µM, library screen: screen3, EWS-FLI1 expression: low (doxycycline-induced shRNA knockdown)
[17] = 8.3 µM, library screen: screen3, EWS-FLI1 expression: high (no doxycycline)
[18] = 8.3 µM, library screen: screen3, EWS-FLI1 expression: low (doxycycline-induced shRNA knockdown)
[19] = 25 µM, library screen: screen3, EWS-FLI1 expression: high (no doxycycline)
[20] = 25 µM, library screen: screen3, EWS-FLI1 expression: low (doxycycline-induced shRNA knockdown)

Measured: cell viability (log2)

COc1cc(/C=C/C(=O)/C=C(O)/C=C/c2ccc(O)c(OC)c2)ccc1O
inactive: [1] 0.0822 | [2] 0.0311 | [3] 0.0603 | [4] -0.0173

COC(=O)c1c(C)c2c(c(C)c1OC(C)=O)OC(=O)c1c(C)c(Cl)c(OC(C)=O)c(Cl)c1O2
inactive: [1] 0.0638 | [2] 0.0229 | [3] 0.0457 | [4] -0.0376

C/C1=C2N=C(/C=C3N=C(/C(C)=C4\[N-]C(C(CC(N)=O)C4(C)CCC(=O)NCC(C)OP(=O)([O-])OC4C(CO)OC(n5cnc6cc(C)c(C)cc65)C4O)C4(C)N=C1C(CCC(N)=O)C4(C)CC(N)=O)C(CCC(N)=O)C\3(C)C)C(CCC(N)=O)C/2(C)CC(N)=O.[Co+3] (stereo not drawn)
inactive: [1] -0.0019 | [2] 0.0391 | [3] 0.0729 | [4] 0.0491

COc1cc(CN2CCN(Cc3cccc(Cl)c3)CC2)c([N+](=O)[O-])cc1OC
inactive: [1] 0.103 | [2] 0.0472 | [3] 0.18 | [4] 0.111

CCc1c(C)c(C#N)c2nc3ccccc3n2c1N1CCN(C)CC1
inactive: [1] 0.145 | [2] 0.157 | [3] 0.118 | [4] 0.0375

N#C/C(=C\c1ccc(O)c(O)c1)C(N)=O
0.319: [1]
active: [3] -0.381 | 25 µM, library screen: screen1, EWS-FLI1 expression: high (no doxycycline) -0.224
inactive: 0.025 µM, library screen: screen1, EWS-FLI1 expression: high (no doxycycline) 0.246 | 0.025 µM, library screen: screen1, EWS-FLI1 expression: low (doxycycline-induced shRNA knockdown) 0.0278 | [2] 0.0878 | [4] 0.0598 | 25 µM, library screen: screen1, EWS-FLI1 expression: low (doxycycline-induced shRNA knockdown) 0.125

N#C/C(=C\c1ccc(O)c(O)c1)C(=O)c1ccc(O)c(O)c1
active: [5] -0.567 | [6] -0.546 | [7] -2.72 | [8] -2.83

N#C/C(=C\c1ccc(O)c(O)c1)C(=O)NCCCNC(=O)/C(C#N)=C/c1ccc(O)c(O)c1
inactive: [5] 0.153 | [6] 0.132 | [7] 0.199 | [8] 0.0575

COc1cc(/C=C(\C#N)C(=O)c2ccc(O)c(O)c2)cc(I)c1O
inactive: [5] 0.152 | [6] 0.068 | [7] 0.173 | [8] -0.0106

N#C/C(=C\c1c[nH]c2ccccc12)C(=O)c1ccc(O)c(O)c1
inactive: [5] 0.155 | [6] 0.0215 | [7] 0.202 | [8] 0.127

c1coc(CN2CCN(Cc3ccc4ccccc4c3)CC2)c1
inactive: [1] 0.0477 | [2] 0.0071 | [3] 0.142 | [4] 0.0832

COc1ccc2c(c1)CCC1C2CCC2(C)C1C[C@@H](O)[C@@H]2O (stereo partly drawn)
inactive: [1] 0.105 | [2] 0.0162 | [3] 0.204 | [4] -0.0118

OC[C@H]1O[C@@H](n2cnc3c(NCCc4ccccc4)ncnc32)C(O)[C@H]1O (stereo partly drawn)
inactive: [5] 0.15 | [6] 0.163 | [7] 0.0914 | [8] 0.0608

O=C(O)CCC(=O)OCC(NC(=O)C(Cl)Cl)C(O)c1ccc([N+](=O)[O-])cc1 (stereo not drawn)
inactive: 0.025 µM, library screen: screen2, EWS-FLI1 expression: high (no doxycycline) 0.127 | 0.025 µM, library screen: screen2, EWS-FLI1 expression: low (doxycycline-induced shRNA knockdown) 0.0706 | [1] -0.0271 | [2] 0.0474 | [5] 0.193 | [6] -0.0115 | [3] 0.0762 | [4] 0.177 | [7] 0.153 | [8] 0.083 | 25 µM, library screen: screen2, EWS-FLI1 expression: high (no doxycycline) 0.0706 | 25 µM, library screen: screen2, EWS-FLI1 expression: low (doxycycline-induced shRNA knockdown) 0.0478

O=c1c(O)c(-c2cc(O)c(O)c(O)c2)oc2cc(O)ccc12
inactive: [1] 0.128 | [2] -0.0317 | [3] 0.0648 | [4] 0.111

COc1cc(CN2CCN(Cc3cccc(F)c3)CC2)cc2c1OCO2
inactive: [1] 0.0873 | [2] 0.0661 | [3] 0.0312 | [4] 0.0566

COc1ccc(-c2ccc3c(N4CCOC[C@@H]4C)nc(N4CCOC[C@@H]4C)nc3n2)cc1CO
active: [9] -0.268 | [10] -0.292 | [11] -0.621 | [12] -0.525 | [13] -1.05 | [14] -0.821 | [15] -1.66 | [16] -1.37 | [17] -1.89 | [18] -1.59 | [19] -1.94 | [20] -1.78

COc1ccc(-c2ccc3c(N4CCOCC4)nc(N4C[C@@H](C)O[C@@H](C)C4)nc3n2)cc1CO
active: [15] -0.379 | [16] -0.377 | [17] -0.748 | [18] -0.617 | [19] -1.51 | [20] -1.39
inactive: [9] -0.102 | [10] -0.0255 | [11] -0.124 | [12] -0.0614 | [13] -0.171 | [14] -0.169

COc1cc(/C=C2\SC(NC(C)=O)=NC2=O)cc(Br)c1OC
inactive: [1] 0.0313 | [2] 0.0267 | [3] 0.0885 | [4] 0.0962

O=C(O)Cc1cc(I)c(Oc2cc(I)c(O)c(I)c2)c(I)c1
inactive: [1] 0.0518 | [2] 0.0863 | [3] 0.0776 | [4] -0.0191
